PubChem BioAssay (NCI)
Where “and” joins values, the source holds several entries; their conditions need not be identical. Equal entries are not always repeated. This is part of a sample that, as a whole, favours compounds with a hit. Of some 83,000 tested, about 20% had one in any assay.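 96-well plates, one dose, 48 hours. Percent growth reported; active if below 10.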 Calls of active or inactive are those of the source.

Each compound was assayed on MDA-MB-468 breast (assay: NCI-60 one-dose screen, 48 h (100 = growth as untreated, 0 = no growth, -100 = all killed)). Conditions: 10 µM.

Question: Which growth does the source give for `COc1ccc(-c2cc(C(=O)N=Nc3c(O)[nH]c4ccc(Br)cc34)c3ccccc3n2)cc1` here?
Answer: 11.1% (inactive)

Question: Which growth does the source give for `CC(=O)c1ccc(Nc2nc(SCCC(C)C)nc(-c3ccc(F)cc3)c2C#N)cc1` here?
Answer: 69% (inactive)

Question: How did the growth turn out when `Clc1cccc(N/N=C/c2c[nH]c3ccccc23)n1` was run?
Answer: -10.1% (active)

Question: How did the growth turn out when `O=[N+]([O-])c1ccc(-c2nc(-c3ccccc3)c(-c3ccccc3)n2-c2ccc(S(=O)(=O)Nc3ncccn3)cc2)cc1` was run?
Answer: 40% (inactive)

Question: How did the growth turn out when `O=C(CSc1nnc(-c2ccc3nc(-c4ccc(Cl)cc4)[nH]c3c2)o1)Nc1ccc(Cl)cc1` was run?
Answer: -48.4% (active)

Question: `CCOC(=O)c1c(CSc2ccccc2)n(C)c2cc(CN(C)C)c(O)c(CN(C)C)c12` was tested. Which growth did it give?
Answer: -4.94% (active)

Question: `N#Cc1c(NC(=O)c2cccc(C(F)(F)F)c2)sc2c1CCC(O)=C2` was tested. Which growth did it give?
Answer: -18.6% (active)

Question: With `Cc1ccc(-c2nc(Nc3ccc(S(N)(=O)=O)cc3)c3ccccc3n2)cc1` as the compound, how does the growth read?
Answer: 44.2% (inactive)

Question: `Cc1ccc2nc(COc3ccc(C(=O)NNC(=S)NC(=O)c4ccccc4)cc3)[nH]c2c1` was tested. Which growth did it give?
Answer: 55.6% (inactive)

Question: For `O=C(CNc1nc(-c2ccccc2)cs1)Nc1cccc([N+](=O)[O-])c1`, which growth is on record?
Answer: -90.6% (active)

Question: `CC(=O)Nc1ccc(-c2cn(-c3cccc(C(=O)Nc4cccc(OC(F)(F)F)c4)c3)nn2)cn1` was tested. Which growth did it give?
Answer: 86.7% (inactive)

Question: `OCCCNc1oc(-c2ccccc2)nc1[P+](c1ccccc1)(c1ccccc1)c1ccccc1` was tested. Which growth did it give?
Answer: -41.3% (active)

Question: Which growth does the source give for `CC(C)Sc1nc(NC2CC2)c(C#N)c(-c2ccccc2)n1` here?
Answer: 80.4% (inactive) and 99.9% (inactive)

Question: Which growth does the source give for `OCCNc1oc(-c2ccccc2)nc1[P+](c1ccccc1)(c1ccccc1)c1ccccc1` here?
Answer: -43.2% (active)

Question: Which growth does the source give for `C/C(=C\c1ccc(O)cc1O)c1ccc2ccc(O)cc2[o+]1` here?
Answer: 64% (inactive)

Question: With `Cc1noc2c(Cc3ccc([N+](=O)[O-])cc3)nn(CC(=O)N/N=C/c3ccc(Cl)cc3)c(=O)c12` as the compound, how does the growth read?
Answer: 5.37% (active)

Question: For `CCOC(=O)CNC(=O)CN(Cc1ccccc1)C(=O)[C@@]1(C)CCC[C@]2(C)[C@H]3CC4C(C(C)C)=C[C@]3(CC[C@H]21)[C@@H]1C(=O)CCC(=O)[C@H]41`, which growth is on record?
Answer: 3.12% (active)

Question: Which growth does the source give for `O=C(CSc1nnc(-c2c[nH]c3ccccc23)n1-c1ccccc1)c1ccc(Cl)cc1` here?
Answer: 46.4% (inactive)

Question: `COc1ccc(-c2cc(C(=O)N=Nc3c(O)[nH]c4ccc(F)cc34)c3ccccc3n2)cc1` was tested. Which growth did it give?
Answer: 44.2% (inactive)

Question: Which growth does the source give for `O=C1Nc2ccc(Cl)cc2/C1=C/c1ccc(OCc2ccccn2)cc1` here?
Answer: 50.4% (inactive)

Question: Which growth does the source give for `Cc1noc2c(Cc3ccccc3)nn(CC(=O)N/N=C/c3ccc(Cl)cc3)c(=O)c12` here?
Answer: 81% (inactive)

Question: Which growth does the source give for `COc1ccc2[nH]c(=O)c(CSc3cccc(N)c3)cc2c1` here?
Answer: 34.7% (inactive)

Question: With `COc1ccc(C(=O)/C=C/c2cc(F)cc(C(F)(F)F)c2)cc1S(N)(=O)=O` as the compound, how does the growth read?
Answer: -93.2% (active)

Question: For `Nc1cc(-c2cccc(C(=O)NCc3ccc4c(c3)OCO4)c2)ccn1`, which growth is on record?
Answer: 88.1% (inactive)

Question: For `Cc1ccc(/C(N)=N/c2sc(-c3ccccc3)nc2-c2ccccc2)cc1`, which growth is on record?
Answer: 75.6% (inactive)

Question: `CN(C(=O)c1ccc(C(C)(C)C)cc1)c1sc2c(c1C#N)CCC(=O)C2` was tested. Which growth did it give?
Answer: -41.4% (active)

Question: Which growth does the source give for `O=C(NO)c1ccc(CNC(=O)[C@H]2Cc3c([nH]c4ccccc34)[C@H](c3ccccc3)N2)cc1` here?
Answer: -6.19% (active)

Question: `COc1ccc2cc([C@H](C)C(=O)NCc3ccccc3)ccc2c1` was tested. Which growth did it give?
Answer: -20.3% (active)

Question: For `Cc1noc2c(Cc3ccccc3)nn(CC(=O)N/N=C/c3ccc(F)cc3)c(=O)c12`, which growth is on record?
Answer: 85.4% (inactive)

Question: `COc1cnc2c(c1)C(=O)c1c-2n(CCCNCCO)c(=O)c2cc(OC)c(OC)cc12` was tested. Which growth did it give?
Answer: -48.8% (active)

Question: `CN1CCc2c(sc3ncnc(N/N=C/c4cn(-c5ccccc5)nc4-c4ccc(Cl)cc4)c23)C1` was tested. Which growth did it give?
Answer: -55.4% (active)

Question: With `N#Cc1c(NC(=O)c2ccc(C(F)(F)F)cc2C(F)(F)F)sc2c1CCC(=O)C2` as the compound, how does the growth read?
Answer: -79.9% (active)

Question: `O=C1N/C(=N\c2nccs2)S/C1=C\c1cccs1` was tested. Which growth did it give?
Answer: 10.4% (inactive)

Question: `CC(=O)c1ccc(Nc2nc(SC(C)C)nc(-c3ccccc3)c2C#N)cc1` was tested. Which growth did it give?
Answer: 131% (inactive) and -1.07% (active)

Question: For `O=C(CNc1nc(-c2ccccc2)cs1)Nc1ccc([N+](=O)[O-])cc1Cl`, which growth is on record?
Answer: -30.3% (active)

Question: Which growth does the source give for `O=C(NO)c1ccc(Cn2ccc3c(Nc4ccccc4)ncnc32)cc1` here?
Answer: -5.25% (active)

Question: How did the growth turn out when `O=C(NO)c1ccc(CN2CCN(c3nc(-c4ccccc4)c4ccccc4n3)CC2)cc1` was run?
Answer: -14.2% (active)
